According to the supplement of paper PMC13380429:

Tested on: Vero E6 infected with SARS-CoV-2
Assay: inhibition of SARS-CoV-2 cytopathic effect; higher = more antiviral protection, active = above 15
Conditions: 48 h

Measured: inhibition of SARS-CoV-2 cytopathic effect

CC(C)C[C@H](NC(=O)CNC(=O)c1cc(Cl)ccc1Cl)B(O)O [ixazomib]
active: 10000 nM 22.9%
inactive: 1 nM -2.33% | 8.33 nM 2.02% | 100 nM 5.21% | 833.33 nM -11%

CC[C@@]1(O)C(=O)OCc2c1cc1n(c2=O)Cc2cc3ccccc3nc2-1 [camptothecin]
inactive: 1 nM -1.27% | 8.33 nM 1.92% | 100 nM -1.93% | 833.33 nM -11.9% | 10000 nM -20.7%

O=C(NOCCO)c1ccc2cncn2c1Nc1ccc(I)cc1F
inactive: 1 nM -1.68% | 8.33 nM -5.37% | 100 nM -12.8% | 833.33 nM -14.4% | 10000 nM -13.2%

CCC(=O)N[C@@H]1Cc2ccccc2[C@H](c2ccccc2)C1
inactive: 1 nM 1.13% | 8.33 nM 2.8% | 100 nM 2.79% | 833.33 nM 3.72% | 10000 nM 2.13%

Cn1ncnc1[C@H]1c2n[nH]c(=O)c3cc(F)cc(c23)N[C@@H]1c1ccc(F)cc1 [talazoparib]
inactive: 1 nM 0.71% | 8.33 nM 2.94% | 100 nM 2.17% | 833.33 nM -0.1% | 10000 nM -3.8%

CCN(CC)Cc1nccn1-c1ccc([N+](=O)[O-])cc1C(=O)c1ccccc1Cl [nizofenone]
inactive: 1 nM -1.17% | 8.33 nM 0.76% | 100 nM -0.2% | 833.33 nM 0.15% | 10000 nM 1.83%

COc1cc2nccc(Oc3ccc(NC(=O)C4(C(=O)Nc5ccc(F)cc5)CC4)cc3)c2cc1OC [cabozantinib]
inactive: 1 nM 1.77% | 8.33 nM 1.83% | 100 nM -0.89% | 833.33 nM -1.04% | 10000 nM -14.2%

COc1nc(C)cnc1NS(=O)(=O)c1cccnc1-c1ccc(-c2nnco2)cc1 [zibotentan]
inactive: 1 nM -2.02% | 8.33 nM -0.17% | 100 nM -0.98% | 833.33 nM -3.56% | 10000 nM -1.47%

O=C(NCCCCN1CCN(c2cccc(Cl)c2Cl)CC1)c1ccc2c(c1)Cc1ccccc1-2
inactive: 1 nM 0.39% | 8.33 nM 2.85% | 100 nM -2.31% | 833.33 nM -1.17% | 10000 nM -3.44%

O=C1O[C@H](CO)[C@@H](O)[C@H](O)[C@H]1O [gluconolactone]
inactive: 1 nM -1.05% | 8.33 nM 1.67% | 100 nM -0.14% | 833.33 nM -0.97% | 10000 nM -1.07%

C[C@H](Nc1cc(-c2cnn(C)c2)cc(Nc2cnccn2)n1)c1ccc(F)cc1
inactive: 1 nM 1.93% | 8.33 nM 1.68% | 100 nM 2.86% | 833.33 nM -4.39% | 10000 nM -8.8%

CC(=O)N1N=C(c2ccc(N)cc2)c2cc3c(cc2C[C@H]1C)OCO3 [talampanel]
inactive: 1 nM -0.4% | 8.33 nM 0.84% | 100 nM 0.91% | 833.33 nM 1.19% | 10000 nM 1.16%

CC(C)=CC[C@@H](O)C1=CC(=O)c2c(O)ccc(O)c2C1=O [Shikonin]
inactive: 1 nM 0.59% | 8.33 nM 0.65% | 100 nM 0.38% | 833.33 nM 3.65% | 10000 nM 2.04%

CCCCNC(=O)NS(=O)(=O)c1ccc(C)cc1 [tolbutamide]
inactive: 1 nM 0.11% | 8.33 nM 0.83% | 100 nM -0.09% | 833.33 nM 0.89% | 10000 nM -0.3%

C[N+](C)(C)CCOP(=O)(O)OC[C@H](O)CO [choline-alfoscerate]
inactive: 1 nM -1.69% | 8.33 nM -1.94% | 100 nM -3.48% | 833.33 nM -1.31% | 10000 nM -2.46%

OC[C@H]1OC(O)[C@H](O)[C@@H](O)[C@@H]1O (stereo not given in full) [dextrose]
inactive: 1 nM 0.5% | 8.33 nM -0.54% | 100 nM 0.12% | 833.33 nM -9.41% | 10000 nM -1.07%

C[C@@]12CCc3occc3[C@H]1CC[C@@]13C[C@@H](CC[C@H]12)[C@@](O)(CO)C3 [cafestol]
inactive: 1 nM -4.07% | 8.33 nM -1.86% | 100 nM 2% | 833.33 nM 2.62% | 10000 nM 1.59%

C=CC(=O)Nc1cccc(Oc2nc(Nc3ccc(N4CCN(C)CC4)cc3)nc3ccsc23)c1 [olmutinib]
inactive: 1 nM -1.91% | 8.33 nM 3.26% | 100 nM 11.6% | 833.33 nM -12% | 10000 nM -10.1%
